Results taken from PubChem BioAssay.
Values without a mark were called inactive. For some assays here: Entries with a potency or affinity are not part of this list. Active and inactive are the calls of the source. Unless noted, how the calls were made is not given here.

Experiments:
[1] = antimalarial activity against Dd2 strain (AID 2302;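 active means growth inhibition above 50% at the single 2 µM test dose, taken to imply half-maximal potency below 2 µM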;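 further: 0% = DMSO untreated growth and 100% = chloroquine plus artemisinin killed control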); settings: P. falciparum Dd2 in RBCs, LDH growth readout, 72 h; at 2 µM; stronger effect = higher value
[2] = HepG2 cytotoxicity, primary screen, cytotoxicity control for P. falciparum antimalarial project, cell-based, ATP luminescence (AID 2303;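 active means inhibition above 50%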;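 further: 0% = DMSO wells and 100% = digitonin-killed cells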); settings: HepG2 viability, 24-48 h, at 10 µM, stronger effect = higher value
[3] = target: L-lactate dehydrogenase (Plasmodium falciparum (isolate CDC / Honduras)) (UniProt Q27743); test: PfLDH activity inhibition – cell lysate, 3D7 strain, counter-screen for P. falciparum growth inhibition project (AID 2304);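 further: 0% = vehicle and 100% = reference inhibitor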; settings: P. falciparum 3D7 crude extract, LDH APAD/NBT absorbance; at 2 µM; stronger effect = higher value
Chain of L-lactate dehydrogenase (Plasmodium falciparum (isolate CDC / Honduras)) (Q27743 whole entry, looked up): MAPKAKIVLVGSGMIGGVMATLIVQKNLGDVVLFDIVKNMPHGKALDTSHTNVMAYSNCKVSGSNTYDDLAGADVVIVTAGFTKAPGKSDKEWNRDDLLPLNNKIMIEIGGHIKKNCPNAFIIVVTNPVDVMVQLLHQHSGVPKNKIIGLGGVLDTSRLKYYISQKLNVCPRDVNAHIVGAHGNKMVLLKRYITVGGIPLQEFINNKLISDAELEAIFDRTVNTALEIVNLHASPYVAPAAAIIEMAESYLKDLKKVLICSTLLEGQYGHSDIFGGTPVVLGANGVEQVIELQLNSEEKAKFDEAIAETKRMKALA

[4] = inhibition of 3D7 malaria parasite growth – strain 3D7 (AID 2306);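 further: 0% = DMSO wells and 100% = chloroquine plus artemisinin control wells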; settings: P. falciparum 3D7 erythrocytic growth, LDH absorbance, 72 h; at 2 µM; stronger effect = higher value
[5] = target: Calcium-dependent protein kinase 1 (Plasmodium falciparum (isolate 3D7)) (UniProt P62344); test: PfCDPK1 kinase inhibitors, biochemical, TCAMS library (AID 1159585; cut-off not given, nearly all actives have IC50 up to about 0.98 µM;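 further: inhibitors leave more ATP so luminescence rises with inhibition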); settings: recombinant PfCDPK1, Kinase-Glo ATP depletion luminescence
Chain of Calcium-dependent protein kinase 1 (Plasmodium falciparum (isolate 3D7)) (P62344 whole entry, looked up): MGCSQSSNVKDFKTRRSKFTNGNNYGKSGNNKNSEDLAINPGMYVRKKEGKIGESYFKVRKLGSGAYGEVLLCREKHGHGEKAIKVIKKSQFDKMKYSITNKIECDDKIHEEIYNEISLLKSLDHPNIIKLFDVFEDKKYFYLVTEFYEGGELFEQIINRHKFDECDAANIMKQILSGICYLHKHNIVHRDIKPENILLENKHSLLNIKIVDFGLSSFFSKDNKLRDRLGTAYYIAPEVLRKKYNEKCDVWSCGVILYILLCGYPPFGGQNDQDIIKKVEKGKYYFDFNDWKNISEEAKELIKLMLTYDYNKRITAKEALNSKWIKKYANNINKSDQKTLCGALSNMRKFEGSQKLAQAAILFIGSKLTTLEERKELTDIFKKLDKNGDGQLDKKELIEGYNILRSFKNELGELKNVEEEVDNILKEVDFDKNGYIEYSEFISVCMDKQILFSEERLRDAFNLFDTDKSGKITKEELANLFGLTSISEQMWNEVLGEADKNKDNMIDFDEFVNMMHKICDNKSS

[6] = target: Plasmodium falciparum protein kinase 6 (PK6, PF3D7_1337100) (UniProt Q8IDW1); test: PfPK6 kinase inhibitors, biochemical, TCAMS library (AID 1159586); settings: recombinant PfPK6, Kinase-Glo ATP depletion luminescence
Chain of Plasmodium falciparum protein kinase 6 (PK6, PF3D7_1337100) (Q8IDW1 1-305): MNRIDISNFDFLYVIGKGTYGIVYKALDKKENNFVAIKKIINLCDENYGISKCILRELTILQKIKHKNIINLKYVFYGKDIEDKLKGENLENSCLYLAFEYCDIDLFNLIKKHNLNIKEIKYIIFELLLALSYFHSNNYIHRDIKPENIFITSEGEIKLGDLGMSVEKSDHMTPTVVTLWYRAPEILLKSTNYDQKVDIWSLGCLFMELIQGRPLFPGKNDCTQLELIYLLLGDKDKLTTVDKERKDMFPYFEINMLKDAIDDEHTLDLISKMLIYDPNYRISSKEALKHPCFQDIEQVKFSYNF

[7] = target: Protein kinase 7 (PK7), Plasmodium falciparum 3D7 (PF3D7_0213400) (UniProt Q7YTF7); test: inhibition of Plasmodium PK7 catalytic activity – biochemical, TCAMS antimalarial set, Kinase-Glo luminescence (AID 1159587); settings: recombinant PfPK7, Kinase-Glo ATP depletion luminescence
Chain of Protein kinase 7 (PK7), Plasmodium falciparum 3D7 (PF3D7_0213400) (Q7YTF7 1-343): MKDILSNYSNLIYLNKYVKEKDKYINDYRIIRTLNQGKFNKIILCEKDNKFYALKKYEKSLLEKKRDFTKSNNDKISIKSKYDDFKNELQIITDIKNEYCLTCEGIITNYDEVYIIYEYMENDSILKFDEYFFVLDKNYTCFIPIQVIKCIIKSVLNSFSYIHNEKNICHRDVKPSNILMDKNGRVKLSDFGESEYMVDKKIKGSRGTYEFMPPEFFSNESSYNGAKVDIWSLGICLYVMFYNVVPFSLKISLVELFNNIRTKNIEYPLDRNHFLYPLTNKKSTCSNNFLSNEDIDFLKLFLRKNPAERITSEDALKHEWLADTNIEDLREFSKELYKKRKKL

[8] = target: Calcium-dependent protein kinase 4 (Plasmodium falciparum (isolate 3D7)) (UniProt Q8IBS5); test: PfCDPK4 kinase inhibitors, biochemical, TCAMS library (AID 1159588; cut-off not given, nearly all actives have IC50 up to about 0.91 µM); settings: recombinant PfCDPK4, Kinase-Glo ATP depletion luminescence
Chain of Calcium-dependent protein kinase 4 (Plasmodium falciparum (isolate 3D7)) (Q8IBS5 whole entry, looked up): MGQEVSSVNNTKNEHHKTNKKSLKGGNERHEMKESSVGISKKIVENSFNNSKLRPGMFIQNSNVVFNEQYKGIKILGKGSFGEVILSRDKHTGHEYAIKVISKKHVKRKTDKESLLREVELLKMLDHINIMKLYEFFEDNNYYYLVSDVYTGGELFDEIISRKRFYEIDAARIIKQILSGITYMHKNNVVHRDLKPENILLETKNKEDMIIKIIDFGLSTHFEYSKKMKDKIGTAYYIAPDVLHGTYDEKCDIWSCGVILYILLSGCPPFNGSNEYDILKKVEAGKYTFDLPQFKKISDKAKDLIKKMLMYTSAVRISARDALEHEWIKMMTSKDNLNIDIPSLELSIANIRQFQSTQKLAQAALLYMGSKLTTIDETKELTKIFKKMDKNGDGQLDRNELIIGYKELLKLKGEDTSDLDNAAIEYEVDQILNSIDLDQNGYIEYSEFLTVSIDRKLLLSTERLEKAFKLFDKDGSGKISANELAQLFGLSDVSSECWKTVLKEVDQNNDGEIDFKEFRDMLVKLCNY

| SMILES | growth inhibition [1] | inhibition [2] | inhibition [3] [%] | growth inhibition [4] | outcome [5] | outcome [6] | outcome [7] | outcome [8] |
| --- | --- | --- | --- | --- | --- | --- | --- | --- |
| COc1ccccc1NC(=O)Nc1ccc(-c2cccc(-c3nc4ccccc4[nH]3)c2)cc1 | 25% | 42% | 0 | 101% (active) | inactive | inactive | inactive | inactive |
| c1ccc2[nH]c(-c3ccc(-c4ccc(CN5CCCCC5)cc4)s3)nc2c1 | 69% (active) | 41% | 2 | 102% (active) | inactive | inactive | inactive | inactive |
| Nc1nc(N)c2c(ccc3c2cnn3S(=O)(=O)N2CCCC2)n1 | 3% | 70% (active) | 2 | 93% (active) | inactive | inactive | inactive | inactive |
| CCCCCCCCn1ccc(=N)cc1 | 84% (active) | 49% | -5 | 91% (active) | inactive | inactive | inactive | inactive |
| N#Cc1ccc2c(c1)CN(C1CCC(NC(=O)C3=Cc4cc(Cl)ccc4OC3)CC1)CCC2 (stereo not given) | 8% | -5% | 2 | 93% (active) | inactive | inactive | inactive | inactive |
| CCc1c(CCNCCCCCCNCc2ccc3c(c2CC)OCO3)ccc(OC)c1OC | 19% | 38% | 6 | 100% (active) | inactive | inactive | inactive | inactive |
| Oc1cccc(Nc2ccnc3cc(-c4ccccn4)ccc23)c1 | 98% (active) | 24% | -3 | 96% (active) | inactive | inactive | inactive | inactive |
| COc1cc(C(=O)NCCCN2CCN(c3cc(Cl)ccc3OC)CC2)ccc1-c1nc2cc(Cl)c(Cl)cc2[nH]1 | 99% (active) | 12% | -3 | 102% (active) | inactive | inactive | inactive | inactive |
| Cc1cc(C)cc(CC(=O)N2CCC(n3c(C)nc4ccc(C)cc43)CC2)c1 | 100% (active) | 52% (active) | 6 | 100% (active) | inactive | inactive | inactive | inactive |
| COc1ccc(-c2cccc(NC(=O)c3ccc(C#N)cc3)c2)cc1CNC(C)C | 14% | 25% | -1 | 100% (active) | inactive | inactive | inactive | inactive |
| Clc1ccc2c(NN=Cc3ccco3)ccnc2c1 | 96% (active) | 3% | -4 | 100% (active) | inactive | inactive | inactive | inactive |
| CC(C)(C)c1ccc(CNCC(C)(C)c2nc(-c3ccc(Cl)c(O)c3)c(-c3ccnc(N)n3)[nH]2)cc1 | 54% (active) | 28% | -7 | 100% (active) | inactive | inactive | inactive | inactive |
| CCc1ccc(C(=O)NC(=O)c2ccccc2O)cc1 | 84% (active) | -4% | 1 | 95% (active) | inactive | inactive | inactive | inactive |
| CCn1cnc2c(N3CCCC3=O)cc(C(=O)N[C@@H](Cc3ccccc3)[C@H](O)CNC3CCCCC3)cc21 | 94% (active) | -2% | -5 | 98% (active) | inactive | inactive | inactive | inactive |
| COc1ccc(CN2CCC(N3CC(c4ccccc4)(c4ccccc4)OCC3=O)C2)c(O)c1 (stereo not given) | 27% | 10% | 3 | 96% (active) | inactive | inactive | inactive | inactive |
| CCn1ccc2c(N3CCCS3(=O)=O)cc(C(=O)N[C@@H](Cc3ccccc3)[C@H](O)CNC(C)(C)c3cccc(OC)c3)cc21 | 98% (active) | 20% | -8 | 99% (active) | inactive | inactive | inactive | inactive |
| CN1CCN(c2ccc(CNc3ccc4ncc(-c5cccc(OC(F)(F)F)c5)n4n3)cc2)CC1 | 78% (active) | 25% | 3 | 89% (active) | inactive | inactive | inactive | inactive |
| COc1ccc2nccc([C@@H](O)CN3CCC(NCc4ccc5scnc5c4)CC3)c2c1 | 93% (active) | 17% | -1 | 101% (active) | inactive | inactive | inactive | inactive |
| CCN(CC)CCN(Cc1ccc(-c2ccc(C(F)(F)F)cc2)cc1)C(=O)Cn1c(CCc2cccc(F)c2F)cc(=O)cc1-c1ccccc1 | 64% (active) | 33% | -2 | 94% (active) | inactive | inactive | inactive | inactive |
| Clc1ccc2c(N3CCCNCC3)ccnc2c1 | 99% (active) | 11% | -1 | 100% (active) | inactive | inactive | inactive | inactive |

| SMILES | growth inhibition [1] | inhibition [2] | inhibition [3] [%] | growth inhibition [4] | outcome [5] | outcome [6] | outcome [7] | outcome [8] |
| --- | --- | --- | --- | --- | --- | --- | --- | --- |
| CCN(CC)CCNc1ccnc2[nH]c3ccc(C)cc3c12 | 81% (active) | 9% | -3 | 102% (active) | inactive | inactive | inactive | inactive |
| CC(C)CCN1CCCN(Cc2ccc(C(=O)Nc3ccc(F)c(F)c3)cc2)CC1 | 27% | 36% | 5 | 88% (active) | inactive | inactive | inactive | inactive |
| CCCCCCCN1CC[C@@H](CCCc2ccnc3ccc(OCCN4CCNCC4)cc23)[C@@H](CC)C1 | 98% (active) | 82% (active) | -2 | 101% (active) | inactive | inactive | inactive | inactive |
| O=C(Nc1ccc(CCNC2=NCCN2)cc1)Nc1ccc(CCNC2=NCCN2)cc1 | 66% (active) | 6% | 4 | 90% (active) | inactive | inactive | inactive | inactive |
| Cn1cc(CCNc2ccnc(NCCc3coc4ccccc34)n2)c2ccccc21 | 28% | 26% | 6 | 87% (active) | inactive | inactive | inactive | inactive |
| Cc1cccc(-n2c(Nc3ccc(C)c(Cl)c3)nc3ccc(S(=O)(=O)NC(C)C(C)C)cc32)c1 (stereo not given) | 97% (active) | -9% | 4 | 97% (active) | inactive | inactive | inactive | inactive |
| CC(=O)Nc1ccc(CN(C)C2CCN(c3cc(NC(=O)c4cccc(C)c4)ccn3)CC2)cc1 | 13% | -2% | -1 | 94% (active) | inactive | inactive | inactive | inactive |
| COc1cc(NC(=O)c2sc(-c3ccc(Cl)cc3)cc2NC(=O)CN2CCCC2)ccc1OCCN1CCCC1 | 79% (active) | 29% | 3 | 86% (active) | inactive | inactive | inactive | inactive |
| COc1ccc(C(=O)N2CCC(CN3CCOC(c4ccccc4)(c4ccccc4)C3)CC2)cc1 | 96% (active) | 19% | 5 | 95% (active) | inactive | inactive | inactive | inactive |
| O=C(Nc1ccc(C(F)(F)F)cc1)NC1CCN(c2ccnc3cc(Cl)ccc23)CC1 | 74% (active) | 22% | -3 | 102% (active) | inactive | inactive | inactive | inactive |
| Cc1ccccc1C1CCN(C2CCC(NC(=O)c3cncc(-c4ccccc4)c3)CC2)CC1 (stereo not given) | 92% (active) | 27% | -1 | 101% (active) | inactive | inactive | inactive | inactive |
| COc1ccc(C(=O)N2CCC(C(=O)NC(C)c3ccc(-n4ccnc4)cc3)CC2)c2ccccc12 (stereo not given) | 79% (active) | 12% | -4 | 83% (active) | inactive | inactive | inactive | inactive |
| O=C(c1cc2cccc([N+](=O)[O-])c2[nH]1)N1CCC(CCN2CCC(c3c[nH]c4ccccc34)CC2)CC1 | 24% | 45% | 1 | 89% (active) | inactive | inactive | inactive | inactive |
| N#Cc1ccc2c(c1)CCN(CCC1CCC(NC(=O)/C=C/c3nc4ccccc4s3)CC1)CC2 (stereo not given) | -2% | 6% | -4 | 90% (active) | inactive | inactive | inactive | inactive |
| CC(C)(C)Cn1cc(-c2ccc(C(=O)NCCc3ccc(S(C)(=O)=O)cc3)cc2)c(N)n1 (tested in a mixture with another compound) | 10% | 7% | -1 | 86% (active) | inactive | inactive | inactive | inactive |
| C=C(F)c1sc(CNCCCNc2nc3ccccc3[nH]2)c(C)c1Br | 23% | 15% | 3 | 100% (active) | inactive | inactive | inactive | inactive |
| C[C@H](NCCC1CCC(NC(=O)N[C@H](C)C(O)(c2ccccc2)c2ccccc2)CC1)c1cccc2ccccc12 (stereo not given in full) | 58% (active) | 43% | -2 | 86% (active) | inactive | inactive | inactive | inactive |
| OCC1CCN(Cc2ccc(-c3cccc(-c4nc5ccc(F)cc5[nH]4)c3)cc2)CC1 | 25% | 14% | -3 | 100% (active) | inactive | inactive | inactive | inactive |
| Cc1cc(N)ncc1-c1ccc(NC(=O)Nc2cc(C(F)(F)F)ccc2F)cc1 | 23% | 15% | 3 | 100% (active) | inactive | inactive | inactive | inactive |
| COc1cccc2cc(C(=O)N[C@@H](CC(C)C)C(=O)N[C@H](/C=N/NC(=O)c3ccccc3)Cc3cnc[nH]3)oc12 | 90% (active) | 3% | -6 | 99% (active) | inactive | inactive | inactive | inactive |
